Screens as filed in PubChem.
ASM inhibitor: blocks human secretory acid sphingomyelinase; placental ASM, HMU-PC fluorogenic substrate, 60 min; Potency, µM (top dose mostly 57.5 µM), without a hit: at the top dose activity change, negative = inhibition, usual class: inhibitors; 340,000 tested, 0.006% active; note: potency is the fitted concentration of half-maximal effect
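Steps: dispense placental human ASM, pin compound, wait 10 min at room temperature, add HMU-PC0 substrate at 9 uM final, incubate 60 min at 37 °C, add stop solution raising pH to 10, read fluorescence.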
ClpP mod: qHTS Assay for Activators of ClpP; ATP-dependent Clp protease proteolytic subunit (Bacillus subtilis (strain 168)), P80244; purified B. subtilis ClpP, FRET peptide cleavage, 20 min; Potency, µM (highest dose often 57.5 µM), for inactives: at the highest dose activity change, negative = active; 340,000 tested, 1.9% active; active = well fitted falling curve with a large enough effect; inconclusive = small, poorly fitted or top-dose-only effect; inactive = no such curve, though single readings can be large or run the other way; note: potency is the fitted concentration of half-maximal effect; the source files actives as falling curves though it sought activators and does not explain the sign; nearly all actives have a fitted effect of over 65% in size
Target sequence (P80244 whole entry, looked up): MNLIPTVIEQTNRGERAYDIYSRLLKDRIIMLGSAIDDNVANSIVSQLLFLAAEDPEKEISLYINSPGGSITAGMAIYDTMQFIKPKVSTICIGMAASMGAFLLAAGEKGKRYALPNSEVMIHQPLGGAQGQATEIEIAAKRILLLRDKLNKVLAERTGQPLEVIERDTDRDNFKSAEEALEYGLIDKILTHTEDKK
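ClpP 10 microg/mL final, pH 8 Tris/KCl buffer with BSA, glycerol, Tween-20; compound pinned in; FRET-FV substrate; RT 20 min; Ex320/Em430; ΔFRET vs ADEP 5.8 microM, DMSO, no enzyme.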
LDHA inh: inhibitors of human lactate dehydrogenase A; AID 1347041; 480,000 tested, 0.15% active; purified LDHA, NADH/diaphorase-resazurin fluorescence; hits give low values; activity change, % (values are at about 110 or 230 µM); in the data active = activity change below about -30%; inconclusive = mostly about -25% to -30%;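 note: plate controls were DMSO wells for no effect and wells without enzyme for full effect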
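Remaining NADH was detected by diaphorase (0.133 mg/mL) converting 37 µM resazurin to fluorescent resorufin, read at 0 and 20 minutes. The preceding 5-minute room-temperature reaction used 2 nM LDHA, 0.2 mM sodium pyruvate and 0.06 mM NADH at pH 7.4.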
mIDH1 inhibitor: inhibitors of human mutant IDH1 R132H; IDH1-R132H enzyme, NADPH consumption, diaphorase/resazurin fluorescence; Potency, µM (top dose mostly 76.6 µM), for inactives: at the highest dose activity change, negative = inhibition, actives largely listed as inhibitors; 390,000 tested, 0.093% active; AID 602179; note: potency is the fitted concentration of half-maximal effect; % is set by controls: 0 for no effect and ±100 for the full control effect; nearly all actives have a fitted effect of over 65% in size
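IDH1-R132H (0.5 ug/mL dispensed) in pH 7.5 Tris buffer was preincubated 30 min with compound, then given a substrate mix of 0.016 mM NADPH and 2 mM alpha-KG for 80 min at room temperature; remaining NADPH was read by diaphorase/resazurin fluorescence.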
Mito fusion yeast: inhibitors of mitochondrial division or activators of mitochondrial fusion; S. cerevisiae fusion-defective mutant growth rescue, CellTiterGlo 48 h; Potency, µM (series often up to 46.1 µM), without a hit: at the top dose growth rescue (activation), usual class: activators; 320,000 tested, 0.23% active; note: potency is the fitted concentration of half-maximal effect; % of control where 0% means no effect; nearly all actives have a fitted effect of over 45% in size
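Read-out: ATP-based luminescence (CellTiterGlo, 10 min ambient) reporting growth of fusion-defective ts yeast after 48 hours at 37C on glycerol/ethanol YPEG medium in the presence of compound.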
RGS4 inhibitor: human RGS4 inhibition; P49798; Transcreener GDP fluorescence polarization, RGS4-accelerated GTP hydrolysis; Potency, µM (highest dose often 114 µM), for inactives: at the highest dose activity change, negative = inhibition, most hits filed as inhibitors; 390,000 tested, 0.039% active; AID 504845; note: potency is the fitted concentration of half-maximal effect; % is set by controls: 0 for no effect and ±100 for the full control effect; nearly all actives have a fitted effect of over 75% in size
Target sequence (P49798 whole entry, looked up): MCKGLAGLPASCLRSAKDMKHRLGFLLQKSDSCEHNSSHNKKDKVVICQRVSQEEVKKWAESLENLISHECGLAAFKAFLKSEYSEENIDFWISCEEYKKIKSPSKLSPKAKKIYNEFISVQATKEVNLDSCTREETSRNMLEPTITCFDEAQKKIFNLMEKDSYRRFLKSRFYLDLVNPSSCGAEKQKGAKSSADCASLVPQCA
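MLSMR compounds (23 nl, pin-transferred) preincubated 10 min at room temperature with a 500nM (2x) first reagent, then RGS4 at 900nM (2x) plus Transcreener GDP mix added; fluorescence polarization (620/688 nm) read before and after 90 min at 30 °C.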
* hit, by the source's call; ? = inconclusive; / = no result shown; ! = not active in a repeat; [ ] = another dose, or the depositor's remark. Only a selection was taken, and hits are over-represented in it overall. Unless noted, calls come from the whole dose curve; as a rule, active = well fitted curve in the direction sought with a large enough effect; inconclusive = small, poorly fitted or top-dose-only effect, or another doubt; inactive = no such curve, though single readings can be large; an effect the other way counts as inactive or inconclusive.

SMILES	ASM inhibitor	ClpP mod	LDHA inh	mIDH1 inhibitor	Mito fusion yeast	RGS4 inhibitor
O=C(COc1ccc(Br)cc1)Nc1ccc(-c2nnc(-c3ccco3)o2)cc1	-1%	10µM*	-1	1%	-6%	28%
Nc1c(C(=O)c2ccc(Cl)cc2)oc2ccccc12	1%	-2%	0	6%	25µM*	12%
COC(=O)c1ccccc1NC(=O)n1cc(C)cn1	23%	32µM*	-6	2%	4%	13%
Brc1ccc(CSc2ccc(-c3ccccn3)nn2)cc1	/	/	-31*	/	/	/
CC(C)c1nc2oc3c(=O)[nH]cnc3c2c2c1CCC2	0%	13µM*	0	3%	-4%	24%[11.4 µM]
CC(C)NC(=O)C(C)n1cnc2c1c(=O)n(C)c(=O)n2C (stereo not given)	/	/	1	/	/	/
CCNc1ccc(S(=O)(=O)N(C)C)cc1[N+](=O)[O-]	1%	-3%	-37*	-10%	1%	-17%
Cc1ccc(-c2ccc(=O)n(CC(=O)NCc3ccco3)n2)cc1	0%	-13%	-2	5%	0%	1%
CCCCNCc1ccc(F)cc1	/	/	9	/	/	/
CCc1cc(=O)oc2c(C)c(OC(C)C(=O)NCc3cccnc3)ccc12 (stereo not given)	/	/	8	/	/	/
CC(C)NC(=O)Cn1c(=O)n(-c2ccccc2)c(=O)c2sccc21	/	/	-41*	/	/	/
Cc1cccc(C)c1Nc1nnc(SCC(=O)c2ccc(Br)s2)s1	-10%	-2%	-8	-2%	18µM*	?
CNC(=O)c1[nH]nc2c1CCc1ccccc1-2	2%	1%	12	-3%	10µM*	13%
CN1CCc2c(sc3c2C(=O)NC(c2ccco2)N3)C1 (stereo not given)	281%	28µM*	9	-3%	-1%	12%
CCCc1c(C(=O)OCC)cnc2nc(-c3cccnc3)nn12	/	/	7	/	/	/
Cc1ccc(S(=O)(=O)Oc2ccc(/C=C3/N=C(c4ccccc4)OC3=O)cc2)cc1	12%	-14%	-9	7%	2%	-26%
CCOC(=O)N1CC=C2C(C#N)=C(N)C(C#N)(C#N)[C@H](c3ccsc3)[C@H]2C1	69%	9%	4	41µM*	-2%	-41%
CCC(C)NC(=O)Cc1c(C)[nH]c2ccc(F)cc12 (stereo not given)	/	/	0	/	/	/
CN1CC=C2C(C#N)=C(N)C(C#N)(C#N)[C@H](c3cccs3)[C@H]2C1	184%	-5%	1	3%	-4%	-21%
C#CCOc1ccccc1CNC1CCN(Cc2ccccc2)CC1	2%	-5%	-31*	-6%	7%	-16%
Cc1cccc(N(C(=O)c2sc(C)nc2C)C(C(=O)NCc2ccco2)c2ccccc2)c1 (stereo not given)	-2%	0%	-2	2%	3%	-12%
Cc1ccc(-c2cc(N)n3nc(-c4ccc(C)cc4)cc3n2)cc1	58%	13µM*!	-9	1%	3%	1%
COc1ccc(C2c3c(-c4c(C)cc(C)cc4O)n[nH]c3C(=O)N2Cc2ccco2)cc1 (stereo not given)	/	-3%	-1	/	/	-7%
COc1ccc(/C=C/C(=O)NCc2ccccn2)cc1	-1%	25µM*	0	-2%	-6%	0%
COc1cc2c(cc1OC)-c1cc(NCc3ccccn3)nc(=O)n1CC2	114%	28µM*	0	?	7%	-3%[11.4 µM]
COc1ccc(CN2CCN(Cc3ccc(Br)cc3)CC2)c(OC)c1OC	-3%	-5%	-30*	5%	-19%	18%
COc1ccccc1NC(=O)c1ccc(-n2cccc2)cc1	/	/	13	/	/	/
COC(=O)C1=C(C)NC(=S)NC1c1ccc(OC(=O)c2ccco2)cc1 (stereo not given)	2%	/	-3	-2%	9%	-26%
Nc1nc(N2CCN(c3ccccn3)CC2)nc2ccccc12	15%	-12%	-30*	0%	3%	19%
